An excerpt weighted towards active compounds, which were near 1.5% of everything screened.
WRN helicase inh-1 – blocks human WRN helicase; WRN helicase unwinding, fluorescent forked duplex, kinetic; Potency, µM (series often up to 114 µM), inactives show at the highest dose activity change, negative = inhibition, hits mostly inhibitors; actives 0.46% (n = 360,000); AID 651768; note: potency is the fitted concentration of half-maximal effect; % is set by controls: 0 for no effect and ±100 for the full control effect; nearly all actives have a fitted effect of over 55% in size
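Screening of the MLSMR collection measured strand separation of a quenched forked DNA duplex (100 nM) by 20 nM WRN with 2 mM ATP, all final. Compounds were preincubated with enzyme 15 min at room temperature.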
RECQ1 helicase – RECQ1 (human) helicase inhibition; actives 0.54% (n = 240,000); P46063; RECQ1 DNA unwinding, red fluorescence kinetic read; AID 2549; Potency, µM (top dose mostly 57.3 µM), for inactives: at the highest dose activity, negative = inhibition, most hits filed as inhibitors;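 note: potency is the fitted concentration of half-maximal effect; plate controls were vehicle for no effect and no enzyme for full effect; nearly all actives have a fitted effect of over 30% in size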
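50 nM RECQ1T1 preincubated 15 min with compound in Tris pH 8.0 buffer with MgCl2, DTT, Tween-20 and 2.5 ug/ml poly(dI-dC); started with 200 nM TAMRA/BHQ-2 forked duplex and 2 mM ATP. Unwinding read as fluorescence (525/598 nm), two reads 2 h apart.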
PI5P4Ka inh – blocks human PI5P4K alpha kinase activity | PI5P4Kalpha enzyme, ADP-Glo luminescence, 60 min; stronger effect = lower value | actives 1.2% (n = 330,000) | AID 652105 | max response, % | P48426; active = max response of -50% or lower; inconclusive = between -30% and -50%; inactive = -30% or higher; note: value at the top dose of about 77 µM; % is set by controls: 0 for no effect and ±100 for the full control effect
Target sequence (P48426 whole entry, looked up): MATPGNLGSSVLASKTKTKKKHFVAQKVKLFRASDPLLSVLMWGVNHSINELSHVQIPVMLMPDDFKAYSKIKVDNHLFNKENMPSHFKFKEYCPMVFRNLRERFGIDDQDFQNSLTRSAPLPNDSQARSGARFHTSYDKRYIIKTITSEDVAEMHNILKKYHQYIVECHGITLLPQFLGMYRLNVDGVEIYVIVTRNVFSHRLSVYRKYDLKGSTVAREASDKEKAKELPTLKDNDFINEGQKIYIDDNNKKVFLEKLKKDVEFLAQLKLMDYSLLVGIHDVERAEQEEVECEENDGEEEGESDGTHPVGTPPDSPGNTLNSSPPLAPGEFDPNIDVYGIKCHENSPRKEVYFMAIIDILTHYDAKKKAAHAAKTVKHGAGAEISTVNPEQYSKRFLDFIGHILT
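PI5P4Kalpha ADP-Glo assay; 5 microM ATP final; 60 min RT reaction; HEPES pH 7.4/EGTA/CHAPS, 5% DMSO; controls lacking substrate or enzyme; luminescent end-point.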
FEN1 inh-1 – human FEN1 inhibition. P39748. Recombinant FEN1 flap cleavage, fluorescence, 15 min. Potency, µM (top dose mostly 114 µM), inactives show top-dose activity change, negative = inhibition, most hits filed as inhibitors. actives 0.35% (n = 390,000); note: potency is the fitted concentration of half-maximal effect; % is set by controls: 0 for no effect and ±100 for the full control effect; nearly all actives have a fitted effect of over 65% in size
Target sequence (P39748 whole entry, looked up): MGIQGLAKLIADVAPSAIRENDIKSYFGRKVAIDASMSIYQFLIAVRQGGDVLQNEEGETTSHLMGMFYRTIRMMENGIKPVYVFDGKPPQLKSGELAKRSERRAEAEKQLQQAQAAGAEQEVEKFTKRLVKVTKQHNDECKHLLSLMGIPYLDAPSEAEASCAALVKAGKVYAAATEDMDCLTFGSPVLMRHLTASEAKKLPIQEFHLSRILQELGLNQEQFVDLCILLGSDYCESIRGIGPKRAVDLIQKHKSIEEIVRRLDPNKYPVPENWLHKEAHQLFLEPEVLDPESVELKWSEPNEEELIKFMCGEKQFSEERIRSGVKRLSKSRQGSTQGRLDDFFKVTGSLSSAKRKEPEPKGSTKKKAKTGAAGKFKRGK
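Quantitative HTS format: each compound was titrated, incubated with 10 nM nuclease for 15 min at room temperature, then challenged with flap substrate at 50 nM final. Signal change over 15 min gave concentration–effect curves.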
BLM helicase inh-1 – blocks DNA unwinding by human BLM helicase | P54132 | recombinant BLM DNA unwinding, fluorescence dequenching | Potency, µM (titrated, usually from 56.1 µM), without a hit: at the highest dose activity change, negative = inhibition, hits mostly inhibitors | actives 0.2% (n = 350,000) | AID 2528;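 note: potency is the fitted concentration of half-maximal effect; plate controls were vehicle for no effect and no enzyme for full effect; nearly all actives have a fitted effect of over 35% in size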
APE1 inh – inhibitors of human APE1 endonuclease; P27695; recombinant APE1, TAMRA/BHQ-2 abasic DNA cleavage fluorescence; Potency, µM (doses to about 65.8 µM), for inactives: top-dose activity change, negative = inhibition, actives largely listed as inhibitors; actives 0.35% (n = 350,000);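 note: potency is the fitted concentration of half-maximal effect; plate controls were vehicle for no effect and reference inhibitor for full effect; nearly all actives have a fitted effect of over 55% in size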
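Incision of a quenched TAMRA/BHQ-2 THF abasic-site duplex (50 nM) by 0.75 nM APE1, after 15 min compound preincubation, measured as fluorescence increase over three 60 s reads. Values normalized to buffer, DMSO and NSC13755 control wells.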
FEN1 inh-2 – FEN1 inhibition, cherry-pick retest | FEN1 flap cleavage, TAMRA/BHQ2 fluorogenic DNA substrate | Potency, µM, hits mostly inhibitors | actives 79% (n = 880) | shares compounds with FEN1 inh-1 | AID 720498; note: potency is the fitted concentration of half-maximal effect; nearly all actives have a fitted effect of over 60% in size
WRN helicase inh-2 – confirmation of human WRN helicase inhibitors; Potency, µM (top dose mostly 57.1 µM), for the others: at the top dose activity, negative = inhibition, usual class: inhibitors; WRN helicase DNA unwinding, fluorescence kinetic; shares compounds with WRN helicase inh-1; AID 720497; actives 63% (n = 610); note: potency is the fitted concentration of half-maximal effect; nearly all actives have a fitted effect of over 65% in size
TO DNA binding – counter-screen for WRN helicase inhibitors: DNA binding. shares compounds with WRN helicase inh-1. thiazole orange DNA binding displacement, fluorescence. Potency, µM (top dose mostly 57.1 µM), for inactives: at the top dose activity change, negative = inhibition, actives largely listed as inhibitors. actives 10% (n = 610);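 note: drop in dye fluorescence marks compound binding to DNA; potency is the fitted concentration of half-maximal effect; % is set by controls: 0 for no effect and ±100 for the full control effect; nearly all actives have a fitted effect of over 60% in size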
BLM helicase inh-2 – blocks human BLM helicase in WRN counterscreen | Recombinant BLM helicase DNA unwinding, red fluorescence | actives 60% (n = 610) | Potency, µM (top dose mostly 57.1 µM), without a hit: top-dose activity change, negative = inhibition, usual class: inhibitors | shares compounds with WRN helicase inh-1; note: potency is the fitted concentration of half-maximal effect; nearly all actives have a fitted effect of over 60% in size
* marks the source's active call; other numbers are inactive results; ! = not confirmed by another sample; [ ] = remark or other dose. Unless noted, calls come from the whole dose curve; as a rule, active = well fitted curve in the direction sought with a large enough effect; inconclusive = small, poorly fitted or top-dose-only effect, or another doubt; inactive = no such curve, though single readings can be large; an effect the other way counts as inactive or inconclusive.

COc1ccc(N2C(=O)NC(=O)/C(=C\c3ccc([N+](=O)[O-])s3)C2=O)cc1 was read as WRN helicase inh-1 25.1µM*, RECQ1 helicase inconclusive, PI5P4Ka inh -63.3*, FEN1 inh-1 inconclusive, BLM helicase inh-1 -18.0%, APE1 inh inconclusive, FEN1 inh-2 9.53*, WRN helicase inh-2 21.5µM*, TO DNA binding -16.9% and BLM helicase inh-2 -21.6%.
O=C1NC(=O)C(=Cc2ccccc2OCCOc2ccc([N+](=O)[O-])cc2)C(=O)N1 was read as WRN helicase inh-1 35.5µM*, RECQ1 helicase -9.5%, PI5P4Ka inh inconclusive, FEN1 inh-1 inconclusive, BLM helicase inh-1 -10.4%, APE1 inh 12.8%, WRN helicase inh-2 inconclusive, TO DNA binding -16.3% and BLM helicase inh-2 inconclusive.
Screening Cn1cccc1/C=C1\C(=O)NC(=O)N(Cc2ccccc2Cl)C1=O returned WRN helicase inh-1 39.8µM*, RECQ1 helicase inconclusive, PI5P4Ka inh -68.8*, FEN1 inh-1 inconclusive, BLM helicase inh-1 inconclusive, APE1 inh -8.7%, WRN helicase inh-2 inconclusive, TO DNA binding -14.8% and BLM helicase inh-2 17.1µM*.
For C=CCOC(C)=O the results were RECQ1 helicase -13.4% and APE1 inh -2.9%.
`CN(C)[C@@H]1C(=O)C(C(N)=O)=C(O)[C@@]2(O)C(=O)C3=C(O)c4c(O)cccc4[C@@](C)(O)[C@H]3[C@H](O)[C@@H]12` gave WRN helicase inh-1 20µM*, RECQ1 helicase 11.2µM*!, PI5P4Ka inh -84.9*, FEN1 inh-1 11.2µM*!, BLM helicase inh-1 -16.8%, APE1 inh 7.94µM*!, FEN1 inh-2 75.7*, WRN helicase inh-2 17.1µM*, TO DNA binding inconclusive and BLM helicase inh-2 13.6µM*.
For OC[P+](CO)(CO)CO the results were RECQ1 helicase -1.7% and APE1 inh 4.2%.
`Cc1cccc(N2C(=O)NC(=O)/C(=C/c3ccc(N4CCOCC4)cc3)C2=O)c1` gave WRN helicase inh-1 inconclusive, RECQ1 helicase inactive, PI5P4Ka inh -23.5, FEN1 inh-1 -2.6%, BLM helicase inh-1 0.8% and APE1 inh inconclusive.
[O-][Br+2]([O-])O was read as RECQ1 helicase 7.5% and APE1 inh -6.2%.
For CC(C)[C@@]1(NC(=O)[C@@H]2C=C3c4cccc5[nH]cc(c45)C[C@H]3N(C)C2)O[C@@]2(O)[C@@H]3CCCN3C(=O)[C@H](Cc3ccccc3)N2C1=O the results were RECQ1 helicase -3.3%, BLM helicase inh-1 -21.1% and APE1 inh inconclusive.
CCC(Oc1ccc(Cl)cc1)C(=O)OC1CC2CCC(C1)N2C (configuration not stated) was read as RECQ1 helicase inactive and APE1 inh 0.4%.
`O=C1NC(=O)N(Cc2ccc(F)cc2)C(=O)/C1=C\c1ccc([N+](=O)[O-])s1` gave WRN helicase inh-1 39.8µM*, RECQ1 helicase 31.6µM*, PI5P4Ka inh -78.6*, FEN1 inh-1 25.1µM*, BLM helicase inh-1 -18.1%, APE1 inh inconclusive, FEN1 inh-2 6.75*, WRN helicase inh-2 15.2µM*, TO DNA binding 27.1µM* and BLM helicase inh-2 19.2µM*.
For O=C1NC(=S)N(c2ccc(F)cc2)C(=O)/C1=C/c1ccccc1O the results were WRN helicase inh-1 -0.4%[57.1 µM], PI5P4Ka inh -1.5, FEN1 inh-1 16.5%, BLM helicase inh-1 -0.1% and APE1 inh 8.8%.
For O=C1NC(=O)N(c2cccc(Cl)c2)C(=O)/C1=C\c1ccc(Sc2nc3ccccc3[nH]2)o1 the results were WRN helicase inh-1 89.1µM*, RECQ1 helicase 12.6µM*, PI5P4Ka inh -74.4*, FEN1 inh-1 44.7µM*, BLM helicase inh-1 -12.7%, APE1 inh inconclusive and FEN1 inh-2 inconclusive.
CN(C)c1ccc(/C=C/c2cc[n+](C)c3ccccc23)cc1 was read as WRN helicase inh-1 35.5µM*, RECQ1 helicase 15.6%, PI5P4Ka inh -25.8, FEN1 inh-1 35.5µM*, BLM helicase inh-1 7.5%, APE1 inh 2.0%, WRN helicase inh-2 17.1µM*, TO DNA binding 15.2µM* and BLM helicase inh-2 21.5µM*.
For COc1ccc(N2C(=O)NC(=O)/C(=C/c3ccc([N+](=O)[O-])s3)C2=O)cc1 the results were WRN helicase inh-1 50.1µM*, RECQ1 helicase inconclusive, PI5P4Ka inh -77.4*, FEN1 inh-1 inconclusive, BLM helicase inh-1 -2.9%, APE1 inh inconclusive, FEN1 inh-2 19*, WRN helicase inh-2 19.2µM*, TO DNA binding inconclusive and BLM helicase inh-2 21.5µM*.
`COc1ccc(/C=C2/C(=O)N(Cc3ccco3)C(=O)N(C(C)C)C2=O)cc1` gave WRN helicase inh-1 -32.9%[11.6 µM], RECQ1 helicase 25.1µM*, PI5P4Ka inh inconclusive, FEN1 inh-1 inconclusive, BLM helicase inh-1 -21.9%, APE1 inh 22.4µM* and FEN1 inh-2 26.9*.
CC1=C2C(=O)C3C(CC=C4C[C@@H](O)CC[C@@]43C)[C@@H]2CC[C@]12O[C@@H]1C[C@H](C)CN[C@H]1C2C (some centres not stated) was read as RECQ1 helicase -22.0%, BLM helicase inh-1 -7.4% and APE1 inh -1.7%.

Screens (PubChem BioAssay)
